Vaccinia Venus: vaccinia inhibition (Venus reporter). Potency, µM (highest dose often 36.5 µM), for the others: at the top dose activity change, negative = inhibition, usual class: inhibitors. 330,000 compounds, 0.46% hits. Vaccinia virus Venus reporter expression, fluorescence; calls by dose curve; tested in A549 cells; also: nearly all actives have a fitted effect of over 30% in size
HCV inh: inhibitors of hepatitis C virus infection; 340,000 compounds, 3.4% hits; Potency, µM (doses to about 41.8 µM), without a hit: top-dose activity change, negative = inhibition, actives largely listed as inhibitors; Huh7.5.1 HCVcc-Cre infection, luciferase reporter, 44 h; active = well fitted inhibition curve with a large enough effect; inconclusive = small, poorly fitted or top-dose-only effect, or another doubt; inactive = no such curve, though single readings can be large or run the other way
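Whole-lifecycle infectious HCVcc-Cre system; cells 1,000/well, compound then virus (~0.5 moi) added 4 h after plating, 44 h culture. Luciferase read 15 sec following 15 min substrate incubation, room temp.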
VACV mCherry inh: vaccinia inhibition (mCherry reporter). AID 720579. 310,000 compounds, 0.63% hits. Vaccinia virus mCherry reporter infection, fluorescence. Potency, µM (highest dose often 36.5 µM), inactives show top-dose activity change, negative = inhibition, most hits filed as inhibitors; calls by dose curve; tested in A549 cells; also: nearly all actives have a fitted effect of over 35% in size
FMDV antiviral: foot and mouth disease virus antiviral activity | 410,000 compounds, 1.2% hits | Potency, µM (doses to about 57.9 µM), inactives show at the top dose activity change, negative = inhibition, usual class: inhibitors | FMDV antiviral cell-based qHTS; calls by dose curve; tested in HEK293T cells; also: read-out not given here; nearly all actives have a fitted effect of over 45% in size
Marburg entry inh: blocks Marburg virus binding to or entry into cells; Marburg virus pseudotyped entry inhibition, cell reporter; Potency, µM (highest dose often 37.8 µM), for inactives: top-dose activity change, negative = inhibition, hits mostly inhibitors; 300,000 compounds, 1.8% hits; calls by dose curve; tested in HEK293 cells
LASV entry inh: Lassa virus entry inhibition | Lassa virus pseudotype entry inhibition, cell reporter | Potency, µM (top dose mostly 37.9 µM), for the others: at the top dose activity change, negative = inhibition, actives largely listed as inhibitors | 300,000 compounds, 1.2% hits; calls by dose curve; tested in HEK293 cells; also: nearly all actives have a fitted effect of over 50% in size
Active calls of the source: *; ! = not active in a repeat; [ ] = dose if it differs, or a comment. Sampled rows, rich in hits. Any-hit rate of the full collection: about 5.3%. % is scaled to controls: 0 for no effect and ±100 for the full control effect; potency is read from the fitted curve at half-maximal effect.

`CCc1nc(Nc2ccc(F)c(Cl)c2)c2c3c(sc2n1)CCCC3` gave Vaccinia Venus 0%, VACV mCherry inh -12%, FMDV antiviral -8%, Marburg entry inh 0%[46.1 µM] and LASV entry inh -1%[46.1 µM].
CC1CCN2c3ccccc3CC3(C(=O)OC(C)(C)OC3=O)C2C1 (centres undefined) was read as Vaccinia Venus -6% and VACV mCherry inh -14%.
Screening CC(=O)Nc1cccc(-c2csc(Nc3ccc(Cl)cn3)n2)c1 returned Vaccinia Venus inconclusive, HCV inh 11µM*, VACV mCherry inh -4% and FMDV antiviral 5%.
`OCC1OC2C(NC(=S)N2c2ccccc2)C(O)C1O` (centres undefined) gave Vaccinia Venus -3%, HCV inh 32%, VACV mCherry inh inactive, FMDV antiviral -15%, Marburg entry inh 1% and LASV entry inh 1%[46.1 µM].
Screening CC(C)C(=O)NC(c1ccc(N(C)C)cc1)c1ccc2cccnc2c1O (centres undefined) returned Vaccinia Venus inconclusive and VACV mCherry inh 4µM*.
`Cc1ccc(S(=O)(=O)N(CCc2ccccc2)CC(=O)Nc2cc(C)ccc2C)cc1` gave Vaccinia Venus -12%, VACV mCherry inh -25%, FMDV antiviral -17% and LASV entry inh 9%[46.1 µM].
`COc1cccc(/C=C/c2nc(C#N)c(N3CCN(C)CC3)o2)c1` gave Vaccinia Venus 4%, VACV mCherry inh -7%, FMDV antiviral 6%, Marburg entry inh 5%[46.1 µM] and LASV entry inh -8%[46.1 µM].
Screening Cc1ccc(-c2cnn(-c3cccc(C(F)(F)F)c3)c2N)cc1 returned HCV inh 11µM*, FMDV antiviral 24%, Marburg entry inh 12% and LASV entry inh 24%.
Screening CCc1cccc(OCC2Cn3c(nc4c3c(=O)n(C)c(=O)n4C)O2)c1 (centres undefined) returned Vaccinia Venus -18%, HCV inh inconclusive, VACV mCherry inh inactive, FMDV antiviral -24%, Marburg entry inh -42%[46.1 µM] and LASV entry inh inconclusive.
Screening CC(C)C[C@H](NC(=O)c1nc[nH]c1C(=O)NCCCCCN)C(=O)OCc1ccccc1 returned Vaccinia Venus -5%, HCV inh 8%, VACV mCherry inh -12% and FMDV antiviral -21%.
For CC(=O)OC(C)(C)/C=C/C(=O)[C@](C)(O)C1[C@H](O)C[C@@]2(C)C3CC=C4C(C[C@H](O)C(=O)C4(C)C)[C@]3(C)C(=O)C[C@]12C (some centres undefined) the results were Vaccinia Venus 2.5µM*, HCV inh -19%, VACV mCherry inh 0.5µM* and FMDV antiviral 28µM*.
`C#CCOc1ccc(C2C(C(=O)OC)=C(C)NC3=C2C(=O)c2ccccc23)cc1OCC` (centres undefined) gave Vaccinia Venus -11%, VACV mCherry inh -10%, FMDV antiviral -22%, Marburg entry inh -19%[46.1 µM] and LASV entry inh -3%[46.1 µM].
`CCC(=O)Nc1ccc(-c2ccc(NC(=O)CC)c(OC)c2)cc1OC` gave Vaccinia Venus -15%, HCV inh inconclusive, VACV mCherry inh inconclusive and FMDV antiviral -8%.
Screening CCc1nc2c(OCc3ccc(F)c(F)c3)cccn2c1N(C)C(=O)c1ccncc1 returned Vaccinia Venus -3%, VACV mCherry inh 2% and FMDV antiviral -16%.
Screening COC(=O)c1ccc(NC(=O)C(=O)NCC(c2cccnc2)N2CCc3ccccc32)cc1 (centres undefined) returned Vaccinia Venus -12%, VACV mCherry inh -15%, FMDV antiviral 11µM* and LASV entry inh -14%[46.1 µM].
For O=C(CCCn1c(=O)[nH]c2ccccc2c1=O)Nc1ccc(F)cc1 the results were Vaccinia Venus -13%, HCV inh 24%, VACV mCherry inh -3%, FMDV antiviral 0%, Marburg entry inh 5% and LASV entry inh 6%.
COc1ccc(N2CC(C(=O)Nc3ccc(S(=O)(=O)Nc4nccs4)cc3)CC2=O)c(OC)c1 (centres undefined) was read as HCV inh 9% and FMDV antiviral 1%.
Screening CCOC(=O)c1c(NC(=O)c2cc(OC)c(OC)c(OC)c2)sc2c1CCCC2 returned Vaccinia Venus -3%, VACV mCherry inh -9%, FMDV antiviral -4% and LASV entry inh -14%[46.1 µM].
Screening COc1cc(-c2noc(C)c2C#Cc2ccc(N)cc2)cc(OC)c1OC returned Vaccinia Venus inconclusive, HCV inh 2.2µM*, VACV mCherry inh -30% and FMDV antiviral 10%.
Screening C=CCN1C[C@@H](C)N([C@H](c2ccc(C(=O)N(CC)CC)cc2)c2cccc(OC)c2)C[C@@H]1C returned Marburg entry inh 16µM* and LASV entry inh inconclusive.
Cc1noc(C)c1CSCC(=O)Nc1cc(Cl)ccc1N1CCCCC1 was read as Vaccinia Venus -19%, HCV inh 10µM*, VACV mCherry inh -3%, FMDV antiviral 0%, Marburg entry inh inconclusive and LASV entry inh inconclusive.
`COc1cc([C@@H]2c3cc4c(cc3[C@@H](O)[C@H]3COC(=O)[C@H]23)OCO4)cc(OC)c1O` gave Vaccinia Venus inconclusive and VACV mCherry inh 11µM*.
C(=C\c1ccco1)/c1ccc2ccccc2n1 was read as Vaccinia Venus 9%[7.34 µM], HCV inh 3%, VACV mCherry inh inactive[7.34 µM], FMDV antiviral -69%, Marburg entry inh 2.8µM* and LASV entry inh inconclusive.
NC(=O)CNCCC(c1ccccc1)c1ccccc1 was read as Vaccinia Venus -15%, HCV inh -14%, VACV mCherry inh -19%, FMDV antiviral -9%, Marburg entry inh 11µM*! and LASV entry inh -2%.
For CSc1ccccc1NC(=O)CN(C)CC(=O)c1[nH]c(C)c(C(C)=O)c1C the results were Vaccinia Venus -2%, HCV inh inconclusive, VACV mCherry inh -17%, FMDV antiviral 35µM*, Marburg entry inh -1% and LASV entry inh -26%.
For CC(=O)Nc1ccc(-n2c(C)ccc2C)cc1 the results were HCV inh 2% and FMDV antiviral -4%.
CN1CCN(CCCNC(=O)c2ccc(CSCc3cccc(Cl)c3)o2)CC1 was read as Vaccinia Venus -26%, HCV inh -28%, FMDV antiviral 7%, Marburg entry inh inconclusive and LASV entry inh 11µM*.
